# G9a inh – G9a (human) methyltransferase inhibition. G9a H3K9 monomethylation, AlphaScreen, 2 h. Potency, µM (highest dose often 102 µM), hits mostly inhibitors. actives 8.8% (n = 350,000). Q96KQ7; further: nearly all actives have a fitted effect of over 75% in size
#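 Using a bead-based AlphaScreen, monomethylated H3K9 product from 2 h room-temperature reactions (G9a 20 nM, peptide 500 nM, SAM 20 uM) was detected with 0.5 ug/mL rabbit anti-H3K9me1 antibody.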
# BAZ2B inh – inhibitors of human BAZ2B bromodomain; AlphaScreen BAZ2B-H3K14Ac peptide displacement; Q9UIF8; actives 4.4% (n = 360,000); Potency, µM (top dose mostly 114 µM), actives largely listed as inhibitors; further: nearly all actives have a fitted effect of over 60% in size
#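 Compounds, titrated to a top concentration of 110 uM, were incubated 30 min at room temperature with preformed BAZ2B/acetyl-K14 H3 peptide complex (50 nM each). Proximity signal was measured by AlphaScreen after 20 min with beads.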
# JMJD2A Tudor inh – JMJD2A Tudor domain (human) inhibition; O75164; AlphaScreen JMJD2A-Tudor / H3K4me3 peptide binding; Potency, µM (series often up to 114 µM), usual class: inhibitors; actives 4.4% (n = 390,000); AID 504339; further: nearly all actives have a fitted effect of over 50% in size
# HP1b binding inh – HP1-beta chromodomain-methylated histone interaction inhibition; P83916; actives 0.56% (n = 390,000); Potency, µM (highest dose often 114 µM), hits mostly inhibitors; AID 540317; AlphaScreen HP1-beta / biotin-H3K9me3 peptide binding; further: nearly all actives have a fitted effect of over 70% in size
#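 HP1-beta protein (50 nM final) preincubated 30 min at room temperature with biotinylated H3(1-18)K9me3 peptide (50 nM) in PBS pH 7.4, 0.01% Tween-20, then compound added for 30 min. AlphaScreen streptavidin donor/nickel chelate acceptor beads (10 ug/mL final), 30 min dark, luminescence read.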
# L3MBTL1 inh – inhibitors of human L3MBTL1; Q9Y468; AlphaScreen L3MBTL1–H3K9me1 peptide binding; Potency, µM (doses to about 57.1 µM), usual class: inhibitors; actives 0.66% (n = 230,000); AID 485360; further: nearly all actives have a fitted effect of over 60% in size
#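 L3MBTL1 50 nM + b-AHA-H3(1-15)K9me1 75 nM, 30 min RT; compound added, 30 min RT; streptavidin donor/Ni-chelate acceptor beads 10 ug/mL each final, 30 min RT dark; AlphaScreen read.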
# Numbers stand for hits; n = inactive; u = inconclusive; x = no result given; [ ] = another dose, or the depositor's remark. Hits are enriched below; roughly 11% of the tested compounds scored in any of these assays. The call rests on the fitted dose curve; in most records, active means well fitted inhibition curve with a large enough effect; inconclusive means small, poorly fitted or top-dose-only effect; inactive means no such curve, though single readings can be large or run the other way.
SMILES,G9a inh,BAZ2B inh,JMJD2A Tudor inh,HP1b binding inh,L3MBTL1 inh
Cc1ccc(CNC(=O)c2c[nH]n3c(=O)c(Cc4ccc(F)cc4Cl)c(C)nc23)cc1,n,n,u,n,x
O=C(NC(Cc1ccccc1)C(=O)O)/C(=C/c1ccc(Cl)cc1)NC(=O)c1ccco1 (stereo unspecified),50µM,n,n,n,x
O=C(COC(=O)c1ccc(Cl)c(S(=O)(=O)NCc2ccccc2)c1)NC1CC1,n,n,n,n,n
O=C(NCC(c1cccs1)S(=O)(=O)c1cccs1)c1ccc(Cl)cc1 (stereo unspecified),n,n,n,n,x
O=C(Nc1ccc(S(=O)(=O)Nc2nccs2)cc1)c1nn(-c2ccccc2)ccc1=O,22.4µM,u,n,n,x
O=C1Nc2ccccc2N=C(c2ccccc2)C1Br (stereo unspecified),x,u,u,n,n
Cc1ccc(CN2CCN(CC(=O)NCc3ccccc3Cl)C2=O)cc1,n,n,n,n,x
COc1cc(/C=N/n2c(C3CCCCC3)n[nH]c2=S)cc(OC)c1O,2µM,n,2.8µM,u,x
O=C(O)c1cccc(Cn2c(Cl)c(/C=N/Nc3ccccc3)sc2=O)c1,13µM,25µM,u,n,x
Cc1ccc(-n2ncc(C(=O)NCCCN3CCCCC3)c2C2CCN(C(=O)OC(C)(C)C)CC2)cc1,n,n,n,n,x
C=CCc1ccc(OCCCNC2CCCC2)c(OC)c1,x,x,79µM,u,x
C=CCn1c(=S)[nH]c2scc(-c3cccs3)c2c1=O,n,n,n,n,x
N=c1nc(SCCC(=O)O)ss1,11µM,n,n,n,n
COc1cccc(CNC(=O)c2sc3ncccc3c2-n2c(C)ccc2C)c1OC,u,n,u,n,x
CCCCCOC(=O)Nc1nc(=O)n(C2O[C@H](C)[C@@H](O)[C@@H]2O)cc1F (stereo partly specified),n,x,x,x,x
CCc1ccc(S(=O)(=O)NCCc2csc3nc(-c4ccccc4)nn23)s1,n,n,n,n,x
COc1cc(-c2n[nH]c(=S)n2/N=C/c2cccn2C)cc(OC)c1OC,u,u,1.3µM,u,x
O=C(CCCN1C(=O)c2cccc3cccc(c23)C1=O)NCc1cccs1,n,n,n,n,n
N#Cc1c(Nc2ccccc2C(F)(F)F)s[nH]c1=O,14µM,n,n,n,n
Cc1nc(NC(=O)c2ccc(Cl)cc2)nc2cc3c(cc12)OCO3,n,n,n,n,n
C#CCOCCOCCOCCNc1nc(N2CCN(C(=O)[C@H](CCC(=O)O)n3cc([C@@H](N)CCCCN)nn3)CC2)nc(N2CCN(C(=O)[C@H](CCC(=O)O)n3cc([C@@H](N)CCCCN)nn3)CC2)n1,x,x,56.2µM,n,u
COc1ccc2nc(SC(C)C(=O)NCC(=O)Nc3ccc(F)c(F)c3F)[nH]c2c1 (stereo unspecified),50µM,n,n,n,n
CCOc1ccc(C2CC(=O)n3nc(-c4ccc(C)cc4)nc3S2)cc1 (stereo unspecified),u,n,n,n,x
COc1ccc(S(=O)(=O)Nc2ccccc2C(=O)NCc2ccco2)cc1,14µM,u,n[11.4 µM],n,n
CCC(C)OC(=O)C1=C(C)NC2=C(C(=O)C(C(=O)OC)C(C)C2)C1c1ccc(N(C)C)cc1 (stereo unspecified),5.01µM,u,17.8µM,u,n
SMILES,G9a inh,BAZ2B inh,JMJD2A Tudor inh,HP1b binding inh,L3MBTL1 inh
O=C1/C(=C/c2c[nH]c3ccccc23)CCC/C1=C\c1c[nH]c2ccccc12,u,u,n,n,n
COc1ccccc1C(=O)N1CCC(N2CCN(c3ccccc3)CC2)CC1,35µM,50µM,2.5µM,u,n
COC(=O)Cc1c[nH]c2cccc(OCC(O)CN(Cc3ccc([N+](=O)[O-])cc3)C(C)(C)C)c12 (stereo unspecified),x,70.8µM,u,u,n
CC(=O)NS(=O)(=O)c1ccc(N=NN2CCOCC2)cc1,n,n,n,n,n
COc1ccc2c(c1)c(=O)oc1c(C)c(OC(C)C(=O)NCC3CCC(C(=O)O)CC3)ccc12 (stereo unspecified),n[12.7 µM],n,n,n,x
CCCCOc1cccc(C(=O)N(Cc2ccc(N(C)C)cc2)C2CCS(=O)(=O)C2)c1 (stereo unspecified),n,n,56.2µM,u,x
Cc1ccn2c(Nc3ccc4c(c3)OCCO4)c(-c3ccc(C)o3)nc2c1,25µM,32µM,45µM,n,x
COc1ccccc1C(=O)N1CCC(c2noc(-c3ccc(S(=O)(=O)N4CCCC4)cc3)n2)CC1,n,n,n,n,x
O=c1c2c3c(sc2n(Cc2ccc(F)cc2Cl)c(=O)n1-c1ccc(Cl)cc1)CCC3,n,n,n,n,x
COc1ccc(N=Cc2ccccc2O)cc1,x,x,n,n,x
O=C(Cc1ccc(Cl)cc1)Nc1ccncc1,n,n,n,n,n
Cc1cc(C)n(C(=O)CNC(=O)Cc2ccccc2)n1,n,x,n,u,n
CCOc1ccc(NC(=O)CSc2nccn2-c2cccc(C)c2C)cc1,n,u,u,n,x
CC(=O)c1ccc(S(=O)(=O)N2CCN(C(=O)c3ccc(COc4ccccc4)o3)CC2)cc1,50µM,n,n,n,n
COc1cc(NC(=O)Cn2nc(-c3ccc(F)cc3)ccc2=O)ccc1-n1cnnn1,n,x,n,n,n
Cc1ccc(Cl)cc1NC(=O)CSc1sc2c(O)cc(=O)[nH]c2c1C#N,n,n,n,n,x
O=C(Cc1c[nH]c2ccccc12)Nc1ccc(N2CCOCC2)cc1,22µM,u,u,n,n
COc1ccc2nc(C)cc(N/N=C/c3cccc(OC)c3O)c2c1,45µM,45µM,50µM,u,n
S=c1[nH]nc(COc2ccc3ccccc3c2)o1,0.89µM,n,n,n,n
N/C(=N\OS(=O)(=O)c1ccc2ccccc2c1)c1ccncc1,20µM,n,n,u,n
Cc1ccc(O)c(N/C=C/C(=O)c2ccc(F)cc2)c1,35µM,n,n,n,n
Cc1ccc(/C=N/Nc2nncc(-c3ccccc3)n2)o1,n,n,n,n,n
CC(C)(C)C(=O)N1CCN(c2ccc(NC(=O)c3ccco3)cc2)CC1,n,n,n,n,x
COc1ccc(CNC(=O)C(=O)NCC(c2cccs2)S(=O)(=O)c2ccc(C)cc2)cc1 (stereo unspecified),n,n,n,n,x
O=[N+]([O-])c1cc(-c2ccc(C(=S)N3CCOCC3)o2)ccc1Cl,1.8µM,32µM,40µM,10µM,n
SMILES,G9a inh,BAZ2B inh,JMJD2A Tudor inh,HP1b binding inh,L3MBTL1 inh
CCOC(=O)c1c(Nc2ccc(O)cc2)nnc(-c2ccccc2)c1-c1ccccc1,n,n,n,n,x
COc1ccc(OC)c(C2C(C(C)=O)=C(O)C(=O)N2CCN2CCOCC2)c1 (stereo unspecified),u,n,u,n,n
CN=C1N[C@H](c2ccccc2)N(c2ccccc2)S1,x,x,25µM,u,x
O=C(CSc1ccccc1C(=O)N1CCN(c2ccccc2)CC1)N1CCCC1,13µM,n,n,n,n
COc1cccc(-c2cn(-c3cccc(C(F)(F)F)c3)c(=S)[nH]2)c1,n[0.501 µM],n,n,n,x
CCN(CC)c1ccc(N=Nc2nn(C)c(C)c2[N+](=O)[O-])cc1,u,10µM,u,14µM,u
COc1ccc(C2=Nn3c(nnc3-c3ccc(OC)cc3OC)SC2)cc1,x,x,n,x,x
COc1cc(/C=N/NC(=O)c2cc(-c3cccn3C)n[nH]2)cc(OC)c1OC,x,40µM,u,n,n
CCN1CCN(c2ccc(S(=O)(=O)N3CCCCC3)cc2NC(=O)Cc2ccc(OC)cc2)CC1,n[12.7 µM],n,n,n,x
CN(CC(=O)Nc1ccc(F)cc1)C(=O)CCc1nc2sc3c(c2c(=O)[nH]1)CCCC3,56µM,n,n,n,u
O=C(Nc1cccc(C(F)(F)F)c1)c1cccnc1N1CCN(c2ccccc2)CC1,u,50.1µM,79.4µM,n,x
CC1=C(C(=O)Nc2ccccc2C)C(c2cccnc2)n2nc(CCCO)nc2N1 (stereo unspecified),n,n,n,n,n[11.4 µM]
COc1ccc(C=NNc2nc3c([nH]2)c(=O)n(C)c(=O)n3C)cc1,x,x,n,n,x
CN(Cc1nccn1C)C(=O)CC1C(=O)NCCN1Cc1ccc(F)cc1Cl (stereo unspecified),40µM,n,u,n,x
N#Cc1ccc2c(c1)C[C@]1(c3ccsc3)Oc3c(c(=O)oc4ccccc34)C2O1,n[2.33 µM],12.6µM,x,x,x
CCOC(=O)c1cnc2nc[nH]n2c1=O,56.2µM,n,n,n,n

# High-throughput results from PubChem.
